Test results published in the supplement of paper PMC8728848.
The sample as a whole holds a higher share of the strongest signals than the screen did.

How the values were obtained:
Test in all cases: glycan array binding signal (z-score within array); higher = stronger binding
Settings in all cases: glycan notation: IUPAC condensed, linker removed
Fuc(a1-2)Gal = molecular target: Fuc(a1-2)Gal
How it was run: (§1)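 Glycan array data came from 3228 arrays in the Consortium for Functional Glycomics database, and only arrays with an available protein sequence were kept. Glycan names were put into IUPAC-condensed notation, and columns mapping to the same glycan were averaged. The binding signal is a within-array Z-score, averaged across arrays of one protein sequence run at different concentrations or buffers and across linkers. A negative Z-score can be read as non-binding.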

[1] = molecular target: Fuc(a1-2)Gal(b1-3)GlcNAc(b1-2)Man(a1-3)[Fuc(a1-2)Gal(b1-3)GlcNAc(b1-2)Man(a1-6)]Man(b1-4)GlcNAc(b1-4)[Fuc(a1-6)]GlcNAc
How it was run: as §1

[2] = molecular target: Fuc(a1-2)Gal(b1-3)[Fuc(a1-4)]GlcNAc
How it was run: as §1

Fuc(a1-2)Gal(b1-4)Glc = molecular target: Fuc(a1-2)Gal(b1-4)Glc
How it was run: as §1

[3] = molecular target: Fuc(a1-2)Gal(b1-4)[Fuc(a1-3)]GlcNAc(b1-2)[Fuc(a1-2)Gal(b1-4)[Fuc(a1-3)]GlcNAc(b1-4)]Man(a1-3)[Fuc(a1-2)Gal(b1-4)[Fuc(a1-3)]GlcNAc(b1-2)Man(a1-6)]Man(b1-4)GlcNAc(b1-4)GlcNAc
How it was run: as §1

[4] = molecular target: Fuc(a1-2)[Gal(a1-4)]Gal(b1-4)GlcNAc
How it was run: as §1

[5] = molecular target: Fuc(a1-3)[Gal(b1-4)]GlcNAc(b1-2)Man(a1-3)[Fuc(a1-3)[Gal(b1-4)]GlcNAc(b1-2)Man(a1-6)]Man(b1-4)GlcNAc(b1-4)[Fuc(a1-6)]GlcNAc
How it was run: as §1

[6] = molecular target: Fuc(a1-3)[Gal(b1-4)]GlcNAc6S
How it was run: as §1

[7] = molecular target: Fuc(a1-3)[GalNAc(b1-4)]GlcNAc
How it was run: as §1

[8] = molecular target: Gal(a1-3)Gal(b1-3)GlcNAc(b1-2)Man(a1-3)[Gal(a1-3)Gal(b1-3)GlcNAc(b1-2)Man(a1-6)]Man(b1-4)GlcNAc(b1-4)GlcNAc
How it was run: as §1

[9] = molecular target: Gal(a1-3)Gal(b1-4)GlcNAc(b1-6)GalNAc
How it was run: as §1

Gal(a1-4)Gal(b1-4)Glc = molecular target: Gal(a1-4)Gal(b1-4)Glc
How it was run: as §1

[10] = molecular target: Gal(a1-4)Gal(b1-4)GlcNAc(b1-2)Man(a1-3)[Gal(a1-4)Gal(b1-4)GlcNAc(b1-2)Man(a1-6)]Man(b1-4)GlcNAc(b1-4)GlcNAc
How it was run: as §1

Gal(b1-3)GalNAc = molecular target: Gal(b1-3)GalNAc
How it was run: as §1

[11] = molecular target: Gal(b1-3)GalNAc(a1-3)[Fuc(a1-2)]Gal(b1-4)Glc
How it was run: as §1

[12] = molecular target: Gal(b1-3)GalNAc(a1-3)[Fuc(a1-2)]Gal(b1-4)GlcNAc
How it was run: as §1

[13] = molecular target: Gal(b1-3)GalNAc(b1-4)Gal(b1-4)Glc
How it was run: as §1

[14] = molecular target: Gal(b1-3)GlcNAc(b1-2)Man(a1-3)[GlcNAc(b1-4)][Gal(b1-3)GlcNAc(b1-2)Man(a1-6)]Man(b1-4)GlcNAc(b1-4)GlcNAc
How it was run: as §1

[15] = molecular target: Gal(b1-3)[Fuc(a1-4)]GlcNAc(b1-2)Man(a1-3)[Gal(b1-3)[Fuc(a1-4)]GlcNAc(b1-2)Man(a1-6)]Man(b1-4)GlcNAc(b1-4)[Fuc(a1-6)]GlcNAc
How it was run: as §1

Gal(b1-4)GlcNAc(b1-2)Man = molecular target: Gal(b1-4)GlcNAc(b1-2)Man
How it was run: as §1

[16] = molecular target: Gal(b1-4)GlcNAc(b1-2)Man(a1-3)[Man(a1-6)]Man(b1-4)GlcNAc(b1-4)GlcNAc
How it was run: as §1

[17] = molecular target: Gal(b1-4)GlcNAc(b1-2)[Gal(b1-4)GlcNAc(b1-4)]Man(a1-3)[Gal(b1-4)GlcNAc(b1-2)Man(a1-6)]Man(b1-4)GlcNAc(b1-4)GlcNAc
How it was run: as §1

[18] = molecular target: Gal(b1-4)GlcNAc(b1-3)Gal(b1-4)Glc
How it was run: as §1

Gal6S(b1-3)GlcNAc6S = molecular target: Gal6S(b1-3)GlcNAc6S
How it was run: as §1

Gal6S(b1-4)GlcNAc6S = molecular target: Gal6S(b1-4)GlcNAc6S
How it was run: as §1

[19] = molecular target: GalNAc(b1-4)GlcNAc(b1-2)Man(a1-3)[GalNAc(b1-4)GlcNAc(b1-2)Man(a1-6)]Man(b1-4)GlcNAc(b1-4)GlcNAc
How it was run: as §1

[20] = molecular target: GlcNAc(a1-4)Gal(b1-3)GlcNAc
How it was run: as §1

[21] = molecular target: GlcNAc(a1-4)Gal(b1-4)GlcNAc(b1-3)Gal(b1-4)[Fuc(a1-3)]GlcNAc(b1-3)Gal(b1-4)[Fuc(a1-3)]GlcNAc
How it was run: as §1

[22] = molecular target: GlcNAc(b1-2)Man(a1-3)[GlcNAc(b1-4)][GlcNAc(b1-2)Man(a1-6)]Man(b1-4)GlcNAc(b1-4)GlcNAc
How it was run: as §1

[23] = molecular target: GlcNAc(b1-3)Gal(b1-4)GlcNAc
How it was run: as §1

[24] = molecular target: GlcNAc(b1-3)[GlcNAc(b1-4)][GlcNAc(b1-6)]GlcNAc
How it was run: as §1

Kdn(a2-3)Gal(b1-4)GlcNAc = molecular target: Kdn(a2-3)Gal(b1-4)GlcNAc
How it was run: as §1

[25] = molecular target: Man(a1-2)Man(a1-2)Man(a1-3)Man
How it was run: as §1

[26] = molecular target: Man(a1-2)Man(a1-3)[Man(a1-6)]Man(a1-6)[Man(a1-2)Man(a1-3)]Man(b1-4)GlcNAc(b1-4)GlcNAc
How it was run: as §1

[27] = molecular target: Man(a1-3)[Man(a1-6)]Man(b1-4)GlcNAc(b1-4)[Fuc(a1-6)]GlcNAc
How it was run: as §1

[28] = molecular target: Neu5Ac(a2-3)Gal(b1-4)GlcNAc(b1-2)Man
How it was run: as §1

[29] = molecular target: Neu5Ac(a2-3)Gal(b1-4)GlcNAc(b1-3)Gal
How it was run: as §1

[30] = molecular target: Neu5Ac(a2-3)Gal(b1-4)GlcNAc(b1-3)Gal(b1-4)GlcNAc(b1-3)GalNAc
How it was run: as §1

[31] = molecular target: Neu5Ac(a2-3)Gal(b1-4)GlcNAc(b1-3)Gal(b1-4)GlcNAc(b1-6)[Gal(b1-3)]GalNAc
How it was run: as §1

[32] = molecular target: Neu5Ac(a2-3)Gal(b1-4)GlcNAc(b1-3)GalNAc
How it was run: as §1

[33] = molecular target: Neu5Ac(a2-3)Gal(b1-4)[Fuc(a1-3)]GlcNAc(b1-3)GalNAc
How it was run: as §1

[34] = molecular target: Neu5Ac(a2-3)Gal6S(b1-4)[Fuc(a1-3)]GlcNAc
How it was run: as §1

[35] = molecular target: Neu5Ac(a2-6)Gal(b1-4)GlcNAc(b1-3)Gal(b1-4)GlcNAc(b1-3)Gal(b1-4)GlcNAc(b1-2)Man(a1-3)[Neu5Ac(a2-6)Gal(b1-4)GlcNAc(b1-3)Gal(b1-4)GlcNAc(b1-3)Gal(b1-4)GlcNAc(b1-2)Man(a1-6)]GalNAc
How it was run: as §1

[36] = molecular target: Neu5Ac(a2-6)Gal(b1-4)GlcNAc(b1-6)[Gal(b1-3)]GalNAc
How it was run: as §1

[37] = molecular target: Neu5Ac(a2-6)GalNAc(b1-4)GlcNAc
How it was run: as §1

[38] = molecular target: Neu5Ac(a2-6)GlcNAc(b1-4)GlcNAc
How it was run: as §1

[39] = molecular target: Neu5Ac(a2-6)GlcNAc(b1-4)GlcNAc(b1-4)GlcNAc
How it was run: as §1

[40] = molecular target: Neu5Ac(a2-8)Neu5Ac(a2-3)Gal(b1-3)GalNAc(b1-4)[Neu5Ac(a2-8)Neu5Ac(a2-3)]Gal(b1-4)Glc
How it was run: as §1

[41] = molecular target: Neu5Gc(a2-3)Gal(b1-4)[Fuc(a1-3)]GlcNAc
How it was run: as §1

B1: B1257 (Bifidobacterium sp) (protein)
chain: MKKSIRLVAAIAALAMTAGISACGSSTNGNQAKSDVTAQDVETALTDTSKNVELTVWAYSAKQMEPTVKAFEKKYPHIKINFVNTGAAGDHFTKFQNVVQAQKDIPDVVQMGANKFQQFAVSGALLNFANDSIEKAWSKLYTKTAWAQVHYAGGLYGAPQDATPLANYVRKDILDEHNLQVPESWEDIYNEGIKLHKEDSNKYMGILGSDISFFTNLYRSVGARLWKVNSVDDVELTMNSGKAKEFTEFLQKCLKDGVLEGGTVFTDEFNRSINDGRYATFINENWMGNTYKEQNPSLKGKMVVAAPPSWKGQPYQSSSVGSMMSVSAACPKEKQAAALAFINWLDSDKDAIQSWQDTNNGNFFMAASVYQDDENQRNKKETDGYYANDDVNAVYFDSMDKVNTDWEYLPFMSQVEVVFNDVIVPQMNENGDLVGAMAKAQQELKTYAKDNGFKVTTDAD
With B1 the “glycan array binding signal (z-score)” value (Fuc(a1-2)Gal) was 23.9, the “glycan array binding signal (z-score)” value [1] was 0.153 and the “glycan array binding signal (z-score)” value [2] was -0.158. For the same binder, the “glycan array binding signal (z-score)” value (Fuc(a1-2)Gal(b1-4)Glc) was 3.8, the “glycan array binding signal (z-score)” value [3] was 0.025 and the “glycan array binding signal (z-score)” value [4] was -0.086. The “glycan array binding signal (z-score)” value [5] was 0.166, the “glycan array binding signal (z-score)” value [6] was -0.027 and the “glycan array binding signal (z-score)” value [7] was 0.046. For the same binder, the “glycan array binding signal (z-score)” value [8] was 0.027, the “glycan array binding signal (z-score)” value [9] was -0.213 and the “glycan array binding signal (z-score)” value (Gal(a1-4)Gal(b1-4)Glc) was -0.023. The “glycan array binding signal (z-score)” value [10] was 0.48, the “glycan array binding signal (z-score)” value (Gal(b1-3)GalNAc) was 0.28 and the “glycan array binding signal (z-score)” value [11] was 0.314. The “glycan array binding signal (z-score)” value [12] was -0.014, the “glycan array binding signal (z-score)” value [13] was -0.085 and the “glycan array binding signal (z-score)” value [14] was 0.324. For the same binder, the “glycan array binding signal (z-score)” value [15] was 0.461, the “glycan array binding signal (z-score)” value (Gal(b1-4)GlcNAc(b1-2)Man) was -0.056 and the “glycan array binding signal (z-score)” value [16] was -0.051. The “glycan array binding signal (z-score)” value [17] was -0.081, the “glycan array binding signal (z-score)” value [18] was 0.301 and the “glycan array binding signal (z-score)” value (Gal6S(b1-3)GlcNAc6S) was -0.051. For the same binder, the “glycan array binding signal (z-score)” value (Gal6S(b1-4)GlcNAc6S) was -0.133, the “glycan array binding signal (z-score)” value [19] was 1.83 and the “glycan array binding signal (z-score)” value [20] was -0.103. The “glycan array binding signal (z-score)” value [21] was 0.11, the “glycan array binding signal (z-score)” value [22] was 0.002 and the “glycan array binding signal (z-score)” value [23] was -0.138. For the same binder, the “glycan array binding signal (z-score)” value [24] was -0.13, the “glycan array binding signal (z-score)” value (Kdn(a2-3)Gal(b1-4)GlcNAc) was -0.061 and the “glycan array binding signal (z-score)” value [25] was -0.128. The “glycan array binding signal (z-score)” value [26] was -0.161, the “glycan array binding signal (z-score)” value [27] was -0.128 and the “glycan array binding signal (z-score)” value [28] was 0.015. The “glycan array binding signal (z-score)” value [29] was -0.111, the “glycan array binding signal (z-score)” value [30] was -0.094 and the “glycan array binding signal (z-score)” value [31] was -0.087. The “glycan array binding signal (z-score)” value [32] was 0.727, the “glycan array binding signal (z-score)” value [33] was 0.158 and the “glycan array binding signal (z-score)” value [34] was -0.194. The “glycan array binding signal (z-score)” value [35] was 0.344, the “glycan array binding signal (z-score)” value [36] was -0.046 and the “glycan array binding signal (z-score)” value [37] was -0.178. For the same binder, the “glycan array binding signal (z-score)” value [38] was -0.027, the “glycan array binding signal (z-score)” value [39] was -0.081 and the “glycan array binding signal (z-score)” value [40] was -0.004. The “glycan array binding signal (z-score)” value [41] was -0.012.
